# Experimental data: PMC8384837, “Expanding the binding specificity for RNA recognition by a PUF domain”
# How the values were obtained:
# Experiment in all cases: yeast three-hybrid, YBZ-1, SC-Leu-His + 0.5 mM 3-AT, 4 days
# Settings in all cases: tags: N-Gal4 AD-HA kept; label: inside an RPR1-promoter hybrid RNA with tandem MS2 sites; ssRNA
# PUM1 PUF domain R7-KFY = PUM1 PUF domain R7-KFY (Homo sapiens, UniProt Q14671 828-1176, S1079K;N1080F;E1083Y)
# Summary of the method: (§1)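 A centromeric plasmid in strain YBZ-1 co-expressed Pumilio-1 PUF domain libraries, randomized at the three base-contacting residues of each repeat, with matching RNA elements; the strain carries a LexA–MS2 coat fusion and a HIS3 reporter. After four days on SC-Leu (input) or SC-Leu-His + 0.5 mM 3-AT (selection), the repeat regions were PCR-amplified and Illumina-sequenced. The interaction score is the log change in variant frequency from input to selection, using log2 and a pseudocount of 1 where absent.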
# PUM1 PUF domain R4-ARG = PUM1 PUF domain R4-ARG (Homo sapiens, UniProt Q14671 828-1176, N971A;H972R;Q975G)
# Chain of PUM1 PUF domain R4-ARG (Q14671 828-1176 N971A/H972R/Q975G): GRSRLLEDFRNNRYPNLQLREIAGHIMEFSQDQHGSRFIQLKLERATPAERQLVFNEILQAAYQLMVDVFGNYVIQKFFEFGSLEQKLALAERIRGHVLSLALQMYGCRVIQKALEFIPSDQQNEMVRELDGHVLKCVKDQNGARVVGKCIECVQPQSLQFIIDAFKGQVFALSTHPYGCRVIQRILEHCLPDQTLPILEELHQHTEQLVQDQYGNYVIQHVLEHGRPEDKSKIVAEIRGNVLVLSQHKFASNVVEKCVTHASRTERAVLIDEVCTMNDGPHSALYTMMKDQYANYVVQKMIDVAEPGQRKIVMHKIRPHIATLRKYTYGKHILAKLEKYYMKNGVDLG
# Summary of the method: as §1
# PUM1 PUF domain R4-NPG = PUM1 PUF domain R4-NPG (Homo sapiens, UniProt Q14671 828-1176, H972P;Q975G)
# Chain of PUM1 PUF domain R4-NPG (Q14671 828-1176 H972P/Q975G): as the sequence (Q14671 828-1176 N971A/H972R/Q975G) above, with A144N, R145P counted along it
# Summary of the method: as §1
# PUM1 PUF domain R4-RMR = PUM1 PUF domain R4-RMR (Homo sapiens, UniProt Q14671 828-1176, N971R;H972M;Q975R)
# Summary of the method: as §1
# PUM1 PUF domain R3-EYS = PUM1 PUF domain R3-EYS (Homo sapiens, UniProt Q14671 828-1176, C935E;R936Y;Q939S)
# Summary of the method: as §1
# PUM1 PUF domain R7-EPW = PUM1 PUF domain R7-EPW (Homo sapiens, UniProt Q14671 828-1176, S1079E;N1080P;E1083W)
# Summary of the method: as §1
# PUM1 PUF domain R4-SRE = PUM1 PUF domain R4-SRE (Homo sapiens, UniProt Q14671 828-1176, N971S;H972R;Q975E)
# Summary of the method: as §1
# PUM1 PUF domain R6-NFT = target: T1, PUM1 PUF domain R6-NFT (Homo sapiens, UniProt Q14671 828-1176, Y1044F;Q1047T)
# T1 sequence: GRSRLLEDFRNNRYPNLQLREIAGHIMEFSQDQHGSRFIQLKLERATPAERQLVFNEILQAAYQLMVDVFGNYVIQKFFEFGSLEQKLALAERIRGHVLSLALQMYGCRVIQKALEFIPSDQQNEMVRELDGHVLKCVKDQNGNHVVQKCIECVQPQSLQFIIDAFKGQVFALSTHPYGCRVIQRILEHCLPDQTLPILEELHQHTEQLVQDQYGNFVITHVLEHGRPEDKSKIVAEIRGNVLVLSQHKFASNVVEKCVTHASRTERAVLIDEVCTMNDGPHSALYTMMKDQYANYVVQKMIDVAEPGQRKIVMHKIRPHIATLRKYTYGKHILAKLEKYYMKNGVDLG
# Summary of the method: as §1
# PUM1 PUF domain R3-ESL = PUM1 PUF domain R3-ESL (Homo sapiens, UniProt Q14671 828-1176, C935E;R936S;Q939L)
# Summary of the method: as §1
# PUM1 PUF domain R8-VYF = PUM1 PUF domain R8-VYF (Homo sapiens, UniProt Q14671 828-1176, N1122V;Q1126F)
# Summary of the method: as §1
sequence,measurement,setting,value
GGCUAGAACUAGUGGAUCCCCCGGCGCCCGGCGGCUCGAGCCCGGGUAAGUCUAAAUAGUCUGCAUGCCGCCGGGCGCCAUGCCUGCAGGUCGACUCUAGAAAACAUG,binding signal,PUM1 PUF domain R7-KFY,3.1 log2 enrichment (interaction score)
GGCUAGAACUAGUGGAUCCCCCGGCGCCCGGCGGCUCGAGCCCGGGUAAGUGUAUAUAGUCUGCAUGCCGCCGGGCGCCAUGCCUGCAGGUCGACUCUAGAAAACAUG,binding signal,PUM1 PUF domain R4-ARG,1.79 log2 enrichment (interaction score)
same,binding signal,PUM1 PUF domain R4-NPG,3.81 log2 enrichment (interaction score)
GGCUAGAACUAGUGGAUCCCCCGGCGCCCGGCGGCUCGAGCCCGGGUAAGUGUACAUAGUCUGCAUGCCGCCGGGCGCCAUGCCUGCAGGUCGACUCUAGAAAACAUG,binding signal,PUM1 PUF domain R4-RMR,2.94 log2 enrichment (interaction score)
same,binding signal,PUM1 PUF domain R4-ARG,1.86 log2 enrichment (interaction score)
same,binding signal,PUM1 PUF domain R4-NPG,1.42 log2 enrichment (interaction score)
GGCUAGAACUAGUGGAUCCCCCGGCGCCCGGCGGCUCGAGCCCGGGUAAGUGUAAGUAGUCUGCAUGCCGCCGGGCGCCAUGCCUGCAGGUCGACUCUAGAAAACAUG,binding signal,PUM1 PUF domain R3-EYS,4.44 log2 enrichment (interaction score)
GGCUAGAACUAGUGGAUCCCCCGGCGCCCGGCGGCUCGAGCCCGGGUAAGUUUAAAUAGUCUGCAUGCCGCCGGGCGCCAUGCCUGCAGGUCGACUCUAGAAAACAUG,binding signal,PUM1 PUF domain R7-EPW,2.81 log2 enrichment (interaction score)
GGCUAGAACUAGUGGAUCCCCCGGCGCCCGGCGGCUCGAGCCCGGGUAAGUGUAAAUAGUCUGCAUGCCGCCGGGCGCCAUGCCUGCAGGUCGACUCUAGAAAACAUG,binding signal,PUM1 PUF domain R4-SRE,3.49 log2 enrichment (interaction score)
same,binding signal,PUM1 PUF domain R4-ARG,4.57 log2 enrichment (interaction score)
same,binding signal,PUM1 PUF domain R6-NFT,4.45 log2 enrichment (interaction score)
same,binding signal,PUM1 PUF domain R3-ESL,2.59 log2 enrichment (interaction score)
same,binding signal,PUM1 PUF domain R8-VYF,2.23 log2 enrichment (interaction score)
same,binding signal,PUM1 PUF domain R4-NPG,2.63 log2 enrichment (interaction score)
GGCUAGAACUAGUGGAUCCCCCGGCGCCCGGCGGCUCGAGCCCGGGUAAGCGUAAAUAGUCUGCAUGCCGCCGGGCGCCAUGCCUGCAGGUCGACUCUAGAAAACAUG,binding signal,PUM1 PUF domain R8-VYF,2.73 log2 enrichment (interaction score)
GGCUAGAACUAGUGGAUCCCCCGGCGCCCGGCGGCUCGAGCCCGGGUAAGUAUAAAUAGUCUGCAUGCCGCCGGGCGCCAUGCCUGCAGGUCGACUCUAGAAAACAUG,binding signal,PUM1 PUF domain R7-KFY,2.56 log2 enrichment (interaction score)
